From PubChem BioAssay (NCI)
About 79,000 compounds went through this panel and 15% of them were active in at least one assay; those are over-represented in the sample as a whole. The source made the active and inactive calls. Rule as the data show it: active = growth inhibition above about 70%; inactive = the rest.

test: NCI Yeast Anticancer Drug Screen. Data for the mec2-1 strain (AID 157); conditions: S. cerevisiae mec2-1 strain, at 50.0 µM (retest, dose inferred, filed as 5.0), hits give high values
Outline: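 Using mec2-1 yeast: add compound, measure growth, express inhibition versus vehicle-treated cultures.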

| Structure (SMILES) | growth inhibition |
| --- | --- |
| Cc1cc2c(Br)cc(Br)c(O)c2nc1C(=O)c1ccccc1 | 38% (inactive) |
| N=C1c2ccccc2-c2ccccc21 | 17% (inactive) |
| COc1ccc(-c2cn(-c3ccccc3)c3ncnc(N)c23)cc1 | 23% (inactive) |
| Nc1ccc(N=Nc2ccccc2)c2ccccc12 | 98% (active) |
| CS(=O)(=O)C(=Cc1ccccc1Cl)S(C)(=O)=O | 29% (inactive) |
| O=C1c2ccccc2C(=O)c2sc(Nc3cc(Cl)ccc3Cl)nc21 | 99% (active) |
| COC1=CC(=O)c2c(O)c3c(c(O)c2C1=O)C=C(C)OC3O (stereo not drawn) | 31% (inactive) |
| NC(=S)N/N=C1\NC(=O)/C(=C/c2ccc3c(c2)OCO3)S1 | 20% (inactive) |
| CCN(CC)P(=S)(c1ccccc1CCP(=S)(c1ccccc1)c1ccccc1)N(CC)CC | 21% (inactive) |
| CCC(=O)Oc1c(Cl)cc(Cl)c(Cl)c1Cl | 59% (inactive) |
| CCOC(=O)C(C)(C)C | 16% (inactive) |
| COC1=CC(=O)c2ncccc2C1=O | 83% (active) |
| O=C1CCSC(=S)N1c1ccccc1C(F)(F)F | 99% (active) |
| O=C1c2cccc(NCCNCCO)c2C(=O)c2cccc(NCCNCCO)c21 | -8% (inactive) |
| CCOc1cc2c(cc1O)CC[C@@H]1[C@@H]2CC[C@]2(C)[C@@H](O)CC[C@@H]12 | 33% (inactive) |
| S=C(N/N=C/c1ccccn1)N1CC2CCC(CC2)C1 | 100% (active) |
| COc1ccc(Nc2nc3ccccc3s2)cc1 | 0% (inactive) |
| O=C(OCC1OC(OCC(OC(=O)c2ccccc2)C(OC(=O)c2ccccc2)C(OC(=O)c2ccccc2)c2cnn(-c3ccccc3)n2)C(OC(=O)c2ccccc2)C(OC(=O)c2ccccc2)C1OC(=O)c1ccccc1)c1ccccc1 (stereo not drawn) | -21% (inactive) |
